Assay outcomes deposited in PubChem BioAssay by National Center for Advancing Translational Sciences (NCATS).
In the library only some 2.2% were active in any assay of this set; here they are far more common.
A549 tox-1 – Nrf2 qHTS screen for inhibitors: counterscreen for cytotoxicity | Potency, µM (doses to about 46 µM), inactives show top-dose activity change, negative = cytotoxicity, actives largely listed as inhibitors | A549 ARE-Fluc cells, CellTiter-Fluor viability, 18-24 h | hit rate 0.16% among 390,000; note: potency is the fitted concentration of half-maximal effect; % is set by controls: 0 for no effect and ±100 for the full control effect
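A549 ARE_Fluc cells in 5% FBS OPTI-MEM were exposed to compounds in concentration-response for 18-24 h at 37 deg C. Viability was read by CellTiter-Fluor fluorescence (Ex 405/Em 525) after 30 min, before the luciferase read.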
B2AR arrestin – qHTS assay of beta-arrestin-biased ligands of beta2-adrenergic receptor; beta-arrestin recruitment to beta2AR, cell-based reporter; Potency, µM (titrated, usually from 46.1 µM), for inactives: at the highest dose activation, hits mostly activators; hit rate 0.02% among 330,000; AID 492947, 2010;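 note: potency is the fitted concentration of half-maximal effect; 0% = DMSO controls and full agonism = EC100 isoproterenol or metaproterenol; nearly all actives have a fitted effect of over 65% in size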
Target sequence (P07550 whole entry, looked up): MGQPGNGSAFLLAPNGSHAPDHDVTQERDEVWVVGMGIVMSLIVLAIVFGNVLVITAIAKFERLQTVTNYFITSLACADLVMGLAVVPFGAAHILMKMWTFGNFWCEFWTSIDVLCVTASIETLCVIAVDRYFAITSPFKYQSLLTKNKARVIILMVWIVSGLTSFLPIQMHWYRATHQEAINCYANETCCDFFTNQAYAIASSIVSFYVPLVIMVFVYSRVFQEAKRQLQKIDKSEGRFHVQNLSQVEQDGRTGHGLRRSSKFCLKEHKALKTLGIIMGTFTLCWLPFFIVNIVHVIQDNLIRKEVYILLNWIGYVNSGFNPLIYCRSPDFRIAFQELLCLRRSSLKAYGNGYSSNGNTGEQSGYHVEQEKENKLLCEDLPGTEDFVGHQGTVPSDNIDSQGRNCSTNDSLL
Nrf2 ARE act – qHTS of Nrf2 Activators | AREc32 ARE-luciferase reporter (MCF7-derived line), luminescence, 24 h | Potency, µM (doses to about 46.1 µM), without a hit: at the top dose activation, most hits filed as activators | hit rate 0.31% among 410,000 | AID 624171, 2012; note: potency is the fitted concentration of half-maximal effect; % of control where 0% means no effect; nearly all actives have a fitted effect of over 65% in size
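AREc32_Fluc, 1000 cells/well, OPTI-MEM + 5% FBS, o/n 37 deg C 5% CO2; 23 nL cpd by pin tool, 24 hr; Steady-Glo 30 min RT, luminescence.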
Nrf2 block – Nrf2 qHTS screen for inhibitors. hit rate 2.1% among 360,000. AID 504444, 2011. A549 ARE-Fluc reporter, luciferase luminescence, 18-24 h. Potency, µM (series often up to 46 µM), for inactives: at the highest dose activity change, negative = inhibition, actives largely listed as inhibitors; note: potency is the fitted concentration of half-maximal effect; % is set by controls: 0 for no effect and ±100 for the full control effect; nearly all actives have a fitted effect of over 60% in size
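Nrf2 function is reported as luminescence of an ARE-controlled luciferase in A549 cells. Compounds were tested at several concentrations, and a CellTiter-Fluor read on the same wells flagged cytotoxicity.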
miR-21 reporter – qHTS Assay for Modulators of miRNAs and/orActivators of miR-21; HeLa miR-21 FLuc reporter, luciferase, 48 h; Potency, µM (top dose mostly 38.3 µM), inactives show top-dose activity change, positive = activation, hits mostly activators; 340,000 tested, under 10 active;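 note: % of control where 0% means no effect; miR-21 action dims this reporter so a rising signal means less miR-21 action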
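HeLa cells endogenously expressing miR-21, stably carrying CMV-driven firefly luciferase with a downstream miR-21 binding site, 2000 cells/well. Titrations up to approximately 40 uM, 48 hours; luciferase luminescence read.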
FLuc enzyme inh – Nrf2 qHTS screen for inhibitors: Purified Fluc Biochemical Counterscreen for Hit Validation. shares compounds with Nrf2 block. purified firefly luciferase, luminescence inhibition. Potency, µM (top dose mostly 57.5 µM), inactives show at the highest dose activity change, negative = inhibition, most hits filed as inhibitors. hit rate 4% among 1,400. AID 720522, 2013; note: potency is the fitted concentration of half-maximal effect; % is set by controls: 0 for no effect and ±100 for the full control effect; nearly all actives have a fitted effect of over 65% in size
A549 tox-2 – Nrf2 qHTS screen for inhibitors: A549 ARE-Fluc Cytotoxicity Counterscreen for Hit Validation. shares compounds with Nrf2 block. A549 ARE-Fluc cells, cytotoxicity counterscreen. Potency, µM (doses to about 46.1 µM), inactives show top-dose activity change, negative = cytotoxicity, usual class: inhibitors. hit rate 2% among 1,400;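 note: potency is the fitted concentration of half-maximal effect; cells exposed to compounds for 18 to 24 hours; % is set by controls: 0 for no effect and ±100 for the full control effect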
Nrf2 ARE inh – Nrf2 qHTS screen for inhibitors: Nrf2 A549 ARE-Fluc Confirmation Assay for Hit Validation; A549 ARE-firefly luciferase reporter, luminescence; AID 720524, 2013; shares compounds with Nrf2 block; hit rate 74% among 1,400; Potency, µM (highest dose often 46.1 µM), inactives show at the highest dose activity change, negative = inhibition, usual class: inhibitors; note: potency is the fitted concentration of half-maximal effect; % is set by controls: 0 for no effect and ±100 for the full control effect; nearly all actives have a fitted effect of over 65% in size
* marks the source's active call; other numbers are inactive results; ? = inconclusive; nt = no result given; [ ] = remark or other dose. Calls come from the whole dose curve; as a rule, active = well fitted curve in the direction sought with a large enough effect; inconclusive = small, poorly fitted or top-dose-only effect, or another doubt; inactive = no such curve, though single readings can be large; an effect the other way counts as inactive or inconclusive.

SMILES	A549 tox-1	B2AR arrestin	Nrf2 ARE act	Nrf2 block	miR-21 reporter	FLuc enzyme inh	A549 tox-2	Nrf2 ARE inh
Cc1cccc(C(=O)Nc2ccnc(-c3ccncc3)n2)c1	?	-0.1%	-0.2%	2.59µM*	4.0%	-2.6%	0.7%	-24.3%
Cc1ccc(C(=O)NCCN(C)C)c(C)c1	-2.4%	0.1%	-0.3%	12.4%	0.0%	nt	nt	nt
COc1ccc(CCNC(=O)COc2ccc(N(C)S(=O)(=O)c3ccc(Cl)cc3)cc2)cc1	-4.3%	-0.8%	3.4%	3.66µM*	2.6%	-0.7%	-6.6%	18.4µM*
O=C(Nc1nc(-c2ccccc2)cs1)c1ccc(N2CCOCC2)c([N+](=O)[O-])c1	?	-0.7%	-0.4%	4.61µM*	?	?	?	7.31µM*
COc1ccc(CN(C)C(=O)c2cccc(NC(=O)CC3SC(N4CCCCC4)=NC3=O)c2)c(OC)c1 (centres undefined)	-25.5%	nt	-1.3%	8.2µM*	nt	-19.4%	-16.0%	6.51µM*
CC12CCC(=O)C=C1CCC1C3CC(O)C(O)(C(=O)CO)C3(C)CC(O)C12F (centres undefined)	-1.1%	nt	2.0%	0.103µM*	nt	3.7%	-8.8%	0.0517µM*
CNc1ncnc2ccc(-c3c(C)noc3C)cc12	nt	-0.2%	nt	nt	nt	nt	nt	nt
Cc1cc(C)c(NC(=O)c2cc3c(=O)n4ccccc4nc3n2C)c(C)c1	0.9%	nt	0.4%	6.9%	-3.4%	nt	nt	nt
Cc1ccc(-c2cc3cccc[n+]3cc2-c2ccc(C)cc2)cc1	-16.9%	-0.1%	3.3%	3.26µM*	?	0.9%	-11.7%	2.59µM*
CCn1cc(C(=O)N(C)c2cc(C)ccc2C)c2cc(OC)c(OC)cc2c1=O	-18.9%	nt	-0.9%	?	0.7%	nt	nt	nt
Nc1ncnc2c(C3OC(CO)C(O)C3O)c[nH]c12 (centres undefined)	?	nt	-0.3%	0.231µM*	nt	2.4%	?	0.103µM*
CC1(c2ccc3ccccc3c2)NC(=O)N(CC(=O)N2CCN(Cc3ccc(C#N)cc3)CC2)C1=O (centres undefined)	-14.3%	3.8%	2.1%	0.411µM*	nt	0.1%	1.8%	0.82µM*
CC[C@@H](C)[C@@H](C(=O)Nc1ccc(C)cc1)N1Cc2ccccc2C1=O	-10.3%	nt	0.5%	7.3%	3.8%	nt	nt	nt
CCC/C=C1/CCCOC(C(=O)NCC2CC2)(C(F)(F)F)C1 (centres undefined)	-2.7%	nt	nt	19.9%	nt	nt	nt	nt
Cc1c2cnn(CC(=O)NCCc3ccccc3)c(=O)c2c(C)n1Cc1ccccc1	0.6%	nt	0.4%	2.8%	1.7%	nt	nt	nt
COc1ccc2[nH]c(=O)c(CN(Cc3cccs3)C(=S)Nc3cccc(C)c3)cc2c1	0.2%	0.0%	-0.1%[9.22 µM]	2.06µM*	0.6%	-0.3%	-10.0%	?
Cn1c(SCC(=O)NCC2CCCO2)nc2scc(-c3ccccc3)c2c1=O (centres undefined)	-1.8%	0.2%	0.3%	-18.9%	nt	nt	nt	nt
Clc1ccc(Nc2nc(-c3ccccc3)c3cc(Cl)ccc3n2)cc1	10.7%	nt	-0.3%	8.9%	-2.6%	nt	nt	nt
CCCCNC(=O)Cn1c(SCc2ccccc2C)nc2ccncc21	-1.4%	nt	nt	16.1%	nt	nt	nt	nt
CN(C)c1ccc(/C=C/c2cc3ccccc3c[n+]2C)cc1	nt	nt	nt	nt	nt	-22.1%	?	6.51µM*
COc1cc2c(oc(=O)c3cc(C)cc(OC)c32)c2c(C3OC(C)C(O)C(C)(O)C3O)ccc(O)c12 (centres undefined)	5.8µM*	nt	-2.0%	1.3µM*	nt	-13.1%	?	1.84µM*
O=C1N(c2ccccc2)C[C@@H]2C[C@@H](c3cc4ccccc4o3)N3CCC[C@@]123	?	0.1%	0.2%	1.16µM*	-5.3%	-2.8%	-28.1%	2.59µM*
COc1ccc(CNC(=O)Cc2nn(C)c(=O)c3ccccc23)cc1	-19.8%	0.1%	4.3%	5.8µM*	15.5%	-13.8%	0.0%	4.61µM*
O=C1CCc2cc(S(=O)(=O)Nc3cccc(F)c3)ccc2N1	0.3%	nt	nt	?	nt	nt	nt	nt
O=C(COc1ccc(Cl)cc1)NCCc1csc(-c2ccc(C(F)(F)F)cc2)n1	21.7%	nt	2.9%	nt	-2.0%	nt	nt	nt
SMILES	A549 tox-1	B2AR arrestin	Nrf2 ARE act	Nrf2 block	miR-21 reporter	FLuc enzyme inh	A549 tox-2	Nrf2 ARE inh
CC1CC2C3CCC4=CC(=O)C=CC4(C)[C@@]3(Cl)C(O)CC2(C)C1(O)C(=O)CO (some centres undefined)	-13.1%	nt	-0.1%	?	nt	nt	nt	nt
O=C(Nc1nc2ccccc2s1)c1cc(-c2ccco2)nc2ccccc12	-5.0%	0.1%	4.7%	-17.4%	-11.3%	nt	nt	nt
Cn1c(=O)c2[nH]c(CCCCCCCCc3nc4ccccc4[nH]3)nc2n(C)c1=O	-20.9%	nt	5.8%	8.2µM*	nt	-0.2%	-17.4%	nt
COc1cccc(C(=O)Nc2cccc(-c3nc4ncccn4c3C)c2)c1	28.3%	nt	5.3%	nt	-11.3%	nt	nt	nt
COC(C(=O)C(O)C(C)O)C1Cc2cc3cc(OC4CC(OC5CC(O)C(O)C(C)O5)C(O)C(C)O4)c(C)c(O)c3c(O)c2C(=O)C1OC1CC(OC2CC(OC3CC(O)C(OC)C(C)O3)C(O)C(C)O2)C(O)C(C)O1 (centres undefined)	?	nt	-2.2%	0.116µM*	nt	-3.8%	-20.8%	0.366µM*
COc1ccc(/C=C/C(=O)NC(=S)NCCc2ccc(OC)c(OC)c2)cc1	?	0.2%	-0.7%	7.31µM*	-2.7%	-3.9%	-12.6%	5.4%
COc1ccc(C(=O)N/N=C(\c2ccccc2)c2ccccn2)cc1	?	7.7%	18.3%	8.2µM*	2.7%	1.9%	-0.4%	?
CC/C(=N/NC(=O)c1ccc2c(c1)OCO2)c1ccccc1O	-22.1%	nt	0.0%	5.17µM*	nt	10.7µM*	-8.5%	-15.5%
S=C(NCc1ccccc1)Nc1cccc2cnccc12	-13.1%	-0.5%	3.9%	2.59µM*	4.4%	-13.7%	-2.2%	7.31µM*
CCCC(=O)NC(c1ccc(Cl)cc1)c1ccc2cccnc2c1O (centres undefined)	-16.4%	-0.2%	-0.3%	?	20.5%	nt	nt	nt
CN(C)CCCNc1cc(N2CCN(C3CCCCC3)CC2)c2noc3c2c1C(=O)c1ccccc1-3	-17.8%	nt	5.2%	-5.2%	?	nt	nt	nt
